Screening data from PubChem BioAssay.
KKLEB tox = CF airway cell cytotoxicity counter-screen; KKLEB CF airway cells viability, ATPlite luminescence, overnight; stronger effect = lower value; cells stimulated with P. aeruginosa culture filtrate; activity change (cytotoxicity), % at 5 µM; AID 602141; hit rate 0.36% among 360,000;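 active means corrected activity change at or below -50% at 5 µM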
HIF-2a inh = blocks HIF-2a reporter activity; hit rate 0.72% among 360,000; inhibition, % at 18.8 µM; 786-0 RCC cells HIF-2a reporter, luciferase luminescence, overnight;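 active means inhibition of the luminescence signal of 40% or more relative to plate controls, in a single-dose primary screen at 18.75 µM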
CF NFkB block = cystic fibrosis NF-kB activation inhibition | KKLEB NF-kB-GFP reporter, PAF-induced, GFP fluorescence overnight | inhibition, % at 5 µM | hit rate 0.86% among 360,000 | AID 588850;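 active means at least 50% inhibition at 5 µM, scaled per plate between neutral and stimulator controls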;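 further: PAF is a Pseudomonas aeruginosa culture filtrate used as stimulus; plate controls were PAF-stimulated DMSO wells for no effect and unstimulated DMSO wells for full effect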
Shn3 inh set2 = reduces Shn3 3'UTR luciferase signal in osteoblasts; Clone20 osteoblast Shn3 3'UTR firefly luciferase, 24 h; inhibition, % at 12.5 µM; hit rate 0.52% among 360,000;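 active means mean inhibition of at least 75% with every replicate also reaching 75%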;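 further: 0% = median of neutral control wells and 100% = pilot-screen positive control compound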
Peg3 prom inh = reduces Peg3 promoter-driven luciferase expression in HeLa. hit rate 1.7% among 360,000. HeLa PEG-Prom luciferase reporter, luminescence, overnight. inhibition, % at 20 µM;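 active means inhibition of at least 50% at 20 µM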
MITF TRPM1 inh = inhibitors of MITF-driven TRPM1 promoter in melanoma cells; hit rate 0.83% among 330,000; SK-MEL-5 TRPM1 promoter luciferase, 24 h; AID 488899; inhibition, % at 12.5 µM;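 active means mean inhibition across replicates of 60% or more, whatever share of single replicates reaches that level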
* = called active by the depositor; u = inconclusive; x = no result given; ! = repeats disagree. The list is not random: actives were taken first. Their share in the collection is about 2.8%.

SMILES	KKLEB tox	HIF-2a inh	CF NFkB block	Shn3 inh set2	Peg3 prom inh	MITF TRPM1 inh
COc1ccc(-c2nc3ccccn3c2NCc2ccc3c(c2)OCO3)cc1	-9	-174	4	-31	-162	-42
O=C(NCc1ccco1)Nc1nnc([C@H]2C[C@H](O)[C@@H](CO)O2)s1	-8	10	-6	-19	-8	x
O=C1C(Cl)=C(N2CCN(c3ccccc3[N+](=O)[O-])CC2)C(=O)c2ccccc21	-11	23	30	96*	101*	27
Cc1ccc(/C=N/NC(=O)c2cccc(S(=O)(=O)N3CCOCC3)c2)o1	-2	5	6	4	110*	-4
COc1cc(C(=O)NN=Cc2ccc(N(C)C)cc2)cc(OC)c1OC	-29	9	44	19	-17	x
O=C(CN(Cc1ccco1)C(=O)c1ccc(F)cc1)Nc1ccccc1Br	-5	2	7	-3	-9	11
O=C1C(N2CCOCC2)=C(n2nnc3ccccc32)C(=O)c2ccccc21	-22	27	86*	24	98*	98*
Cc1c(C(=O)N2CCN(c3ccccn3)CC2)sc2ncnc(N3CCN(c4ccccc4)CC3)c12	-4	13	1	-3	22	4
NC(c1csc(Nc2ncccn2)n1)c1ccccc1Cl (stereo not drawn)	-11	7	5	-29	6	x
CCCNC(=O)C1(C)CCN(C(=O)c2oc3ccccc3c2C)C1 (stereo not drawn)	4	13	-28	15	-8	x
CC(C)c1ccc(C(=O)N2CCCCC2c2cc(C(=O)NCc3cccnc3)no2)cc1 (stereo not drawn)	-6	14	-16	-7	-2	x
O=C(N/N=C/c1cc(Cl)ccc1O)c1ccncc1	8	8	12	u	45	62*
CC(C)N1CCc2c(sc(NC(=O)Cc3ccccc3)c2C(N)=O)C1	-1	-17	-19	-20	11	x
c1ccc(-c2cn3nc4c(nc3n2)CCCC4)cc1	-3	-91	-17	16	-3	73*
CN1/C(=C\C=N\NC(=O)c2cccnc2)C(C)(C)c2ccccc21	-4	21	2	2	6	-4
COC(=O)c1nc(NC(=S)NC(=O)c2cccs2)sc1C	-18	-149	20	-13	-207	-24
Cn1c2c(c(=O)n(C)c1=O)C(C(F)(F)F)(C(F)(F)F)N=C(CCC1CCCCC1)N2	7	11	24	47	58*	5
O=C(Nc1cc2c(cc1Cl)-c1ccc([N+](=O)[O-])cc1C2=NO)C(F)(F)F	10	-50	-46	-16	57*	9
Cc1cccc(C(=O)N[C@H](C(=O)Nc2ncc(C)s2)C(C)C)c1	-34	-3	42	-10	60*	-9
Cc1ccc(-c2onc(C)c2C)cc1S(=O)(=O)N1CCOc2ccccc21	-6	14	-4	55	52*	11
Cc1nc(N2CCN(Cc3ccc4c(c3)OCO4)CC2)c2cc(-c3ccccc3)sc2n1	12	-103	-39	22	-7	11
CC1OC2CC(=O)OC2C2=C1C(=O)c1c(O)cccc1C2=O (stereo not drawn)	-83*	90*	91*	94*	103*	x
CN(C)CCCN1C(=O)c2cccc3c([N+](=O)[O-])ccc(c23)C1=O	4	20	0	11	91*	55
OC(CNCC(c1ccc(Cl)cc1Cl)c1c[nH]c2ccccc12)c1ccccc1 (stereo not drawn)	-17	17	19	36	110*	100*
COc1ccc(CCNC(=O)Cc2c(Cl)cccc2Cl)cc1	5	-5	3	6	7	-9
SMILES	KKLEB tox	HIF-2a inh	CF NFkB block	Shn3 inh set2	Peg3 prom inh	MITF TRPM1 inh
CC(C)N(C(=O)COC(=O)c1ccccc1C(=O)c1ccc(Cl)c([N+](=O)[O-])c1)C(C)C	-1	19	41	-2	74*	45
Nc1nc(Nc2ccccc2)nc(NC2CCCCC2)c1[N+](=O)[O-]	6	-20	21	-5	41	-4
N=c1c2c(n(Cc3ccc(Cl)c(Cl)c3)c3c1CCC3)CCCC2	-17	25	38	79	39	71*
CCOc1ccc2nc3cc(N=Nc4ccc(N)nc4N)ccc3c(N)c2c1	-2	11	-100	-1	74*	73*
CSc1ccccc1CNc1nc(NCC2CC2)nc2ccsc12	-16	26	15	76	29	x
CCCOc1ccc(/C=C2/C(=O)ON=C2C)cc1OCC	-8	36	2	13	50*	11
CCCCCCCn1c2c(c(=N)c3ccccc31)CCC2	-29	-18	39	97*	34	86*
C=CCNC1=C(Cl)C(=O)c2ccccc2C1=O	-8	-10	17	5	-1	63*
CCOC(=O)c1nnn(-c2ccccc2)c1C	-2	-29	3	-25	-32	-14
Cc1ccc(S(=O)(=O)N(C)CCN(C)S(=O)(=O)c2ccc(C)cc2)cc1	-3	-1	14	6	12	-2
Cc1ccc(OCC(=O)c2cc(C)n(CC(F)(F)F)c2C)c([N+](=O)[O-])n1	6	-37	4	-10	-13	4
COc1ccc(Oc2nc(-c3ccccn3)ncc2OC)cc1	4	12	-15	5	1	3
CCCOc1ccc(C(=O)N/N=C/c2c[nH]c3ccc(Br)cc23)cc1	2	14	2	-14	51*	9
O=C(Nc1nccs1)c1cccc(N2C(=O)c3cccc4c([N+](=O)[O-])ccc(c34)C2=O)c1	-5	9	-1	1	110*	34
NS(=O)(=O)c1ccc(CCNCc2cc(Br)ccc2OCc2ccccc2F)cc1	-9	-1	10	86*	13	5
CC(=O)Nc1ccc(OS(=O)(=O)c2ccccc2C)cc1	3	-34	-6	-29	-20	-10
O=C(Nc1cccc(NC(=O)c2cccs2)c1)c1ccc2c(c1)OCCO2	12	-113	-10	-3	-109	-37
O=C(COC(=O)Cc1ccc(S(=O)(=O)N2CCOCC2)s1)Nc1ccc(OC(F)F)cc1	3	-1	-3	-5	-24	-4
